According to PubChem BioAssay (NCATS):
Records with an inconclusive call do not appear. A call without a number means that no potency is given here. Active and inactive are the calls of the source. Calls follow the shape of the dose curve; as a rule, active = well fitted cell-killing curve with a large enough effect; inconclusive = small, poorly fitted or top-dose-only effect, or effect the other way; inactive = no such curve, though single readings can be large or run the other way.

Assays:
[1] = Viability qHTS for spleen associated tyrosine kinase inhibitor (SYKi) naive MV4-11 cells (AID 1963823); also: nearly all actives have a fitted effect of over 40% in size
Outline: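 Viability of MV4-11 AML cells lacking prior SYK inhibitor exposure is scored by CellTiter-Glo luminescence following 72 hr compound incubation at 37 C, 5% CO2, seeded at 500 cells per well.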

[2] = Viability qHTS for spleen associated tyrosine kinase inhibitor (SYKi) drug resistant MV4-11 cells (AID 1963824); also: nearly all actives have a fitted effect of over 35% in size
Outline: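 CellTiter-Glo luminescence, read 10 min after reagent addition, reports viability after a 72 hr compound exposure. Cells are an MV4-11 line made resistant to SYK inhibition, seeded at 500 per well onto compound-containing plates.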
Potency is read from the fitted curve at half-maximal effect.

| Structure (SMILES) | Potency [1] | Potency [2] |
| --- | --- | --- |
| COc1c2ccoc2nc2c(OC)c(O[C@@H]3O[C@@H](C)[C@H](O)[C@@H](O[C@@H]4O[C@H](CO)[C@@H](O)[C@H](O)[C@H]4O)[C@H]3OC(C)=O)ccc12 | inactive | inactive |
| COc1ccc(CCC(=O)c2c(O)cc(O[C@@H]3O[C@H](CO)[C@@H](O)[C@H](O)[C@H]3O[C@@H]3O[C@@H](C)[C@H](O)[C@@H](O)[C@H]3O)cc2O)cc1O | inactive | inactive |
| CCCCCCOc1cc2c(cc1N(C)c1ncc(C(=O)O)cn1)C(C)(C)CCC2(C)C | 23.1 µM (active) | 6.51 µM (active) |
